Lassa entry inh: Lassa virus entry inhibition; Lassa virus pseudotype entry inhibition, cell reporter; Potency, µM (top dose mostly 37.9 µM), actives largely listed as inhibitors; actives 1.2% (n = 300,000); AID 540256; calls by dose curve; tested in HEK293 cells; note: nearly all actives have a fitted effect of over 50% in size
CHX counter-1: counter-screen for Shiga toxin inhibitors: cycloheximide protein synthesis inhibition; cell reporter, cycloheximide protein synthesis inhibition counterscreen; actives 12% (n = 300,000); max response, %; in the data active = max response mostly above about 13%, no sharp cut-off; inactive = mostly below about 14%; note: read at 38.3 µM for the half of the compounds with a filed dose
Marburg entry inh: inhibitors of Marburg virus binding or cell entry; Marburg virus pseudotyped entry inhibition, cell reporter; Potency, µM (titrated, usually from 37.8 µM), usual class: inhibitors; actives 1.8% (n = 300,000); AID 540276; calls by dose curve; tested in HEK293 cells
Shiga toxin inh: inhibitors of Shiga toxin in Vero cells. Vero cells, Shiga toxin protein synthesis inhibition reporter. inhibition, % at 38.7 µM. actives 9.2% (n = 290,000); in the data active = inhibition mostly above about 28%, no sharp cut-off; inactive = mostly below about 43%
CHX counter-2: counter-screen for Shiga toxin inhibitors: cycloheximide protein synthesis block; shares compounds with Shiga toxin inh; Cycloheximide counterscreen, protein synthesis reporter, Shiga toxin assay; Potency, µM (highest dose often 38.3 µM), actives largely listed as activators; actives 3% (n = 510); AID 2318; calls by dose curve
Large screens that a line does not name were inactive (follow-up assays come after a bar, where shown). A selection: hits, their analogues and other compounds. The true share with any hit is near 12%.

CC(=O)c1cccc(NC(=S)NCCCCc2ccccc2)c1	none
COc1ccc(-n2c(=O)c3c4c(sc3n3c(=S)[nH]nc23)COC(C(C)C)C4)cc1 (stereo not drawn)	none
COc1ccc(C/C(O)=C(\C#N)c2nc3ccccc3s2)cc1	Shiga toxin inh 34 | CHX counter-2 inactive
Cc1cc(C(=O)CS(=O)(=O)c2ccc(F)cc2)cc(C)c1O	Marburg entry inh inconclusive, Shiga toxin inh 34 | CHX counter-2 inconclusive
Clc1nssc1=Nc1ccc(Br)cc1	Shiga toxin inh 59 | CHX counter-2 inactive
COc1cc(OC)cc(-n2nc(C(=O)N3CC(C)CC(C)C3)c3ccccc3c2=O)c1 (stereo not drawn)	Shiga toxin inh 23 | CHX counter-2 inactive
c1ccc(OCCCc2nc(-c3cccnc3)no2)cc1	none
COc1ccccc1C1(O)CCN(CCCn2c3ccccc3c3ccccc32)CC1	none (no result: Lassa entry inh, Marburg entry inh)
Cc1noc(C)c1-c1ccc2ncnc(NCC3CCN(C)CC3)c2c1	none (no result: Lassa entry inh, Marburg entry inh)
CN(C)S(=O)(=O)c1ccc(C(=O)Nc2ccc(CN3CCCC3)cc2)cc1	Shiga toxin inh 51 | CHX counter-2 inactive
O=C(O)Cn1nnc(-c2ccc(OCc3ccccc3Cl)cc2)n1	Shiga toxin inh 40 | CHX counter-2 inactive
Cc1cc(NC(=O)CSc2nc3ccsc3c(=O)n2Cc2ccccn2)n[nH]1	Shiga toxin inh 65 | CHX counter-2 inactive
O=C(O)Cc1ccc2oc(-c3ccccn3)nc2c1	Shiga toxin inh 38 (no result: Lassa entry inh, Marburg entry inh) | CHX counter-2 inconclusive
CCC(C)c1cc([N+](=O)[O-])cc([N+](=O)[O-])c1OC(C)=O (stereo not drawn)	Shiga toxin inh 25 (no result: Lassa entry inh, Marburg entry inh) | CHX counter-2 inactive
CC(C)CN1CCN(C(=O)CCc2nnc(Cc3c[nH]c4ccccc34)o2)[C@@H](C)C1=O	Shiga toxin inh 36 | CHX counter-2 inconclusive
CCOC(=O)N1CCc2c(sc(NCc3cccc(F)c3)c2C(=O)Nc2ccc(OCC)cc2)C1	none (no result: CHX counter-1, Marburg entry inh, Shiga toxin inh)
Cc1ccc2c(c1)N(CC(=O)N1CCCC1)C(=O)CO2	Shiga toxin inh 35 | CHX counter-2 inactive
CCOC(=O)N1CCN(C(=O)CCC(=O)c2ccc(OCC)cc2)CC1	Lassa entry inh 11µM, Shiga toxin inh 41 | CHX counter-2 inactive
Cc1cc(C)n(-c2nc(SCCN(C)C)c3c4c(sc3n2)COC(C)(C)C4)n1	Lassa entry inh inconclusive, Marburg entry inh inconclusive, Shiga toxin inh 80 | CHX counter-2 inactive
CC(C)NC(=O)c1ccc(COCC(F)(F)C(F)F)cc1	none
CCOC(=O)CC1CCCCN1C(=O)c1ccc2nc(CCOC)oc2c1 (stereo not drawn)	none (no result: Lassa entry inh, Marburg entry inh)
Cc1ccnn1CC(=O)N/N=C/c1c[nH]c2ccccc12	none
CCOc1ccc(Cn2ccnc2)cc1[N+](=O)[O-]	Marburg entry inh inconclusive
COC(=O)c1ccc(-n2c(C)cc(C(=O)CSc3ccc(NC(C)=O)cc3)c2C)cc1	Lassa entry inh inconclusive, Marburg entry inh inconclusive
COc1ccc(-c2nc(NC(=O)CSc3nnc4ccccn34)ns2)cc1	Shiga toxin inh 44 | CHX counter-2 inconclusive
O=C(Cc1cccs1)Nc1nc(-c2ccc(F)c(F)c2)cs1	Lassa entry inh inconclusive, Shiga toxin inh 44 | CHX counter-2 inactive
CCNc1nnc(-c2ccccc2OC)s1	Shiga toxin inh 73 | CHX counter-2 inactive
COc1cc2c(c(OC)c1OC)-c1c(cc(OC)c(OC)c1OC)C[C@](C)(O)[C@@H](C)C2	Shiga toxin inh 49 (no result: Lassa entry inh, Marburg entry inh) | CHX counter-2 inactive
COC(=O)[C@H](Cc1ccccc1)NC(=O)N1CCCCC1C (stereo partly drawn)	Shiga toxin inh 117 | CHX counter-2 inactive
COc1cccc(/C=N/NC(=O)c2ccc(N3CCCC3=O)cc2)c1	Lassa entry inh inconclusive, Marburg entry inh inconclusive
CC(C)(C)C1CCC(C(=O)OCC(=O)c2ccc[nH]2)CC1 (stereo not drawn)	Shiga toxin inh 27 | CHX counter-2 inactive
O=C(N/N=C/c1cccnc1)c1ccc(NC(=O)c2ccccc2Cl)cc1	none
CC(C)(C)NC(=O)c1ccc(COc2ccccc2Br)o1	Shiga toxin inh 34 | CHX counter-2 inactive
COc1ccc(C(=O)NC2CC(C)(C)Cc3occc32)cc1 (stereo not drawn)	none
CN(C)S(=O)(=O)Oc1ccsc1C(=O)Nc1ccc(Cl)c(Cl)c1	Shiga toxin inh 66 | CHX counter-2 inactive
CCc1ccc(NC(=O)C(=O)NCCc2csc(-c3ccc(C(F)(F)F)cc3)n2)cc1	none (no result: CHX counter-1, Marburg entry inh, Shiga toxin inh)
CCc1ccc(NC(=O)c2cnc(N3CCN(c4ccccn4)CC3)c3ccccc23)cc1	Lassa entry inh inconclusive, Marburg entry inh inconclusive, Shiga toxin inh 50 | CHX counter-2 inactive
COc1ccccc1C(=O)Nc1nnc(SCC(=O)Nc2ccc3c(c2)oc2ccccc23)s1	Lassa entry inh inconclusive, Marburg entry inh inconclusive, Shiga toxin inh 45 | CHX counter-2 11µM
CCCc1cc(=O)[nH]c(SCc2nc(-c3ccc(C)cc3)no2)n1	none (no result: CHX counter-1, Marburg entry inh, Shiga toxin inh)
CCOc1ccc(CCNC(=O)c2cc3c(=O)n(C)c4ccccc4c3n2C)cc1OCC	none (no result: CHX counter-1, Shiga toxin inh)
CC(C)Cc1nnc(NC(=O)CCC(=O)N2CCN(c3ccc(F)cc3)CC2)s1	none (no result: Lassa entry inh, Marburg entry inh)
CCOc1ncccc1C(=O)Nc1c(C)n(C)n(-c2ccccc2)c1=O	Shiga toxin inh 32 | CHX counter-2 inactive
CCN(c1ccc(C)cc1C)S(=O)(=O)c1nnc(NC(=O)C(C)(C)C)s1	Lassa entry inh inconclusive, Marburg entry inh inconclusive
O=c1oc(-c2ccc([N+](=O)[O-])cc2)nc2ccccc12	none (no result: Lassa entry inh, Marburg entry inh)
CN(Cc1nc(-c2ccccc2)no1)C(=O)c1ccc2c(c1)OCO2	Marburg entry inh inconclusive (no result: CHX counter-1, Shiga toxin inh)
Fc1ccccc1COc1cccc(/C=N/n2cnnc2)c1	Marburg entry inh inconclusive
COc1ccc(NC(=O)CN(C)S(=O)(=O)c2ccc(Br)s2)cc1OC	Shiga toxin inh 34 | CHX counter-2 inactive
O=C(Nc1ccc(Cl)cc1)C1CCN(C(=O)c2cccs2)CC1	Shiga toxin inh 104 | CHX counter-2 inactive
O=C(COC(=O)c1ccccc1OC(F)F)Nc1ccc2[nH]c(=O)[nH]c2c1	none (no result: CHX counter-1, Shiga toxin inh)
CCCCc1c(C)nc2nc(SCc3ccc(Cl)cc3)[nH]n2c1=O	none (no result: Lassa entry inh, Marburg entry inh)
O=C(Nc1ncc2c(n1)-c1ccccc1CC2)c1cccc(Cl)c1	Shiga toxin inh 33 | CHX counter-2 inconclusive
CC1CC(C)CN(C(=O)C(NS(=O)(=O)c2ccc(Br)s2)c2ccccc2)C1 (stereo not drawn)	Lassa entry inh inconclusive, Marburg entry inh inconclusive, Shiga toxin inh active | CHX counter-2 inactive
COc1ccccc1N1CCN(CC(O)COc2ccc3c(c2)CCC3)CC1 (stereo not drawn)	Lassa entry inh inconclusive, Marburg entry inh inconclusive
COc1ccc(C(=O)CSc2nnc(C(CO)NC(=O)c3ccc(OC)cc3)n2C)cc1 (stereo not drawn)	Shiga toxin inh 64 | CHX counter-2 inactive
Cc1cc(NC(=O)/C=C/c2ccc(Br)cc2)no1	Shiga toxin inh 56 | CHX counter-2 inconclusive
CC(C)C[C@H](NC(=O)[C@H](CCCCN)NC(=O)[C@H](CCC(N)=O)NC(=O)[C@H](Cc1cnc[nH]1)NC(=O)[C@H](Cc1cnc[nH]1)NC(=O)[C@@H](N)C(C)C)C(=O)N[C@H](C(=O)N[C@@H](Cc1ccccc1)C(=O)N[C@@H](Cc1ccccc1)C(=O)N[C@@H](C)C(=O)N[C@@H](CCC(=O)O)C(=O)N[C@@H](CC(=O)O)C(=O)N[C@H](C(=O)NCC(=O)N[C@@H](CO)C(=O)N[C@@H](CC(N)=O)C(=O)N[C@@H](CCCCN)C(=O)O)C(C)C)C(C)C	none (no result: Lassa entry inh, Marburg entry inh)
CCCNC(=O)c1cc2nc(-c3ccccc3)cc(C(F)(F)F)n2n1	none
NNC(=O)c1cc2c(ccc3ccccc32)o1	none
Cc1ccc2c(CN3CCCCC3C)cc(=O)oc2c1C (stereo not drawn)	Shiga toxin inh 40 | CHX counter-2 inactive

Assay outcomes as filed in PubChem.
